Assay [1] is described as follows: qHTS assay to identify small molecule antagonists of the vitamin D receptor (VDR) signaling pathway - cell viability counter screen (AID 743225). Also: nearly all actives have a fitted effect of over 50% in size. Summed up:
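Same-well multiplex: following 16 h treatment of HEK 293T cells carrying a UAS-driven beta-lactamase reporter with compound and agonist (3 nM final), and a 2 h FRET substrate step, CellTiter-Glo was added and luminescence read after 30 min.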

Assay [2] can be described thus: qHTS assay to identify small molecule agonists of the NFkB signaling pathway - cell viability counter screen (AID 1159515; calls by dose curve; also: series mostly up to about 61 µM; nearly all actives have a fitted effect of over 55% in size). The procedure, abridged: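 5 hr compound treatment of NFkB-bla ME-180 cells (2,000/well, seeded overnight beforehand), followed by reporter substrate for 1.5 hr. CellTiter-Glo added afterward; luminescence after 30 min RT.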
Background: qHTS replaces the single test concentration by a dilution series.

Assay [3] is described as follows: qHTS assay to identify small molecule agonists of the endoplasmic reticulum stress response signaling pathway (AID 1159516; active = well fitted activation curve with a large enough effect in the signal ratio in the repeat runs, not every such curve was filed as active; the % refers to the signal ratio). Summed up:
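Reporter HeLa cells (ESRE-beta-lactamase) underwent 5 hr compound incubation at 37 C and 5% CO2 in quantitative HTS format. Detection followed 2 hr of FRET substrate loading at room temperature.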

A short description of assay [4]: qHTS assay to identify small molecule agonists of the endoplasmic reticulum stress response signaling pathway - cell viability counter screen (AID 1159517; calls by dose curve;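 also: HeLa cells carrying an ER stress response element beta-lactamase reporter; series mostly up to about 61 µM; nearly all actives have a fitted effect of over 50% in size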). The procedure, abridged:
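HeLa cells carrying an ESRE-driven beta-lactamase reporter receive compound for 5 hr at 37 C. Cell viability is then gauged with CellTiter-Glo by luminescence, 30 min at room temperature.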

Assay [5] can be described thus: qHTS assay to identify small molecule antagonists of the retinoid-related orphan receptor gamma (ROR-gamma) signaling pathway - cell viability counter screen (AID 1159520). Also: nearly all actives have a fitted effect of over 50% in size. The procedure, abridged: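 Cytotoxicity was read from cellular ATP (CellTiter-Glo luminescence) after 16 hr at 37 C with 1 uM doxycycline induction. The inducer was added 2 hr after compound transfer to Tet-on ROR gamma CHO cells.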

Assay [6] concerns the target Nuclear receptor ROR-gamma (Homo sapiens) (UniProt P51449). In words: qHTS assay to identify small molecule antagonists of the retinoid-related orphan receptor gamma (ROR-gamma) signaling pathway (AID 1159521;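 also: CHO cells with doxycycline inducible ROR-gamma driving an RORE luciferase reporter; top concentration of the series differs between compounds; nearly all actives have a fitted effect of over 50% in size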). Summed up:
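Inducible-expression reporter assay: doxycycline (1 uM final) switched on RORγ in CHO cells bearing a ROR response element-luciferase construct, with test compounds present from 2 h beforehand. Decreased luminescence after 16 h defined antagonist activity.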

Assay [7] can be described thus: qHTS assay to identify small molecule agonists of the AP-1 signaling pathway - cell viability counter screen (AID 1159525; calls by dose curve; also: nearly all actives have a fitted effect of over 55% in size). Summed up:
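Luminescent ATP readout (Cell Titer Glo, 30 min RT), normalised to DMSO and tetra n-octyl ammonium bromide controls. Cells were ME-180 AP-1-bla in 0.5% dialyzed FBS Opti-MEM, with a 5 h, 37 °C compound exposure.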

Assay [8] in a line: qHTS assay to identify small molecule agonists of the AP-1 signaling pathway (AID 1159526; calls by dose curve).
In assay [9] the target is Retinoic acid receptor RXR-alpha (Homo sapiens) (UniProt P19793). The assay can be described thus: qHTS assay to identify small molecule agonists of the RXR signaling pathway (AID 1159527; calls by dose curve; also: nearly all actives have a fitted effect of over 35% in size). Summed up:
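Compounds in DMSO were added to RXR-alpha-UAS-bla HEK 293T cells kept in 2% charcoal-stripped serum, and incubated 16 hr at 37 C with 5% CO2. Reporter signal came from a 2 hr B/G FRET substrate step.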

The nature of assay [10]: qHTS assay to identify small molecule agonists of the RXR signaling pathway - cell viability counter screen (AID 1159529). Summed up:
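Counter screen: CellTiter-Glo luminescence. Cells: RXR-alpha-UAS-bla HEK 293T. Medium: 2% charcoal-stripped FBS. Treatment: 16 h, 37 C. Reagent incubation: 30 min, RT.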

The nature of assay [11]: qHTS assay to identify small molecule antagonists of the retinoid acid receptor (RAR) signaling pathway - cell viability counter screen (AID 1159551). Also: nearly all actives have a fitted effect of over 35% in size. Summed up:
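Seed C3RL4 cells; next day add compound, then retinol to 1 uM final; incubate 6 h at 37 C; add CellTiter-Glo; read luminescence after 30 min at RT.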

Assay [12] is described as follows: qHTS assay to identify small molecule antagonists of the retinoic acid receptor (RAR) signaling pathway (AID 1159552; also: nearly all actives have a fitted effect of over 50% in size). The procedure, abridged:
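Antagonism of retinol-induced RARE reporter activity was measured in C3RL4 cells. Exposure to compounds and 1 uM final retinol lasted 6 hr at 37 C, with luminescence as endpoint.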

Assay [13] can be described thus: qHTS assay to identify small molecule agonists of the retinoic acid receptor (RAR) signaling pathway (AID 1159553). Also: potency is read from the fitted curve at half-maximal effect. The procedure, abridged:
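Activation of retinol signaling was monitored via a RARE luciferase reporter in C3RL4 cells. After 6 hr compound treatment at 37 C, detection reagent was added for 30 min at room temperature before luminescence reading.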

A short description of assay [14]: qHTS assay to identify small molecule antagonists of the estrogen related receptor (ERR) signaling pathway from Tox21 library - cell viability counter screen (AID 1224834). Also: nearly all actives have a fitted effect of over 30% in size. Summed up:
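CellTiter-Fluor fluorescence measured; ERR cells; 17.5 h compound incubation at 37 C; 30 min reagent step.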

The target of assay [15] is Luciferin 4-monooxygenase (Photinus pyralis) (UniProt P08659). In words: qHTS assay to identify small molecule inhibitors of firefly luciferase (AID 1224835). Also: nearly all actives have a fitted effect of over 25% in size. Also: potency is read from the fitted curve at half-maximal effect. The procedure, abridged: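 Inhibition of purified Photinus luciferase is measured by luminescence. Substrate levels (D-luciferin, ATP) sit at their KM values. Each compound is tested in a concentration series.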
Chain of Luciferin 4-monooxygenase (Photinus pyralis) (P08659 whole entry, looked up): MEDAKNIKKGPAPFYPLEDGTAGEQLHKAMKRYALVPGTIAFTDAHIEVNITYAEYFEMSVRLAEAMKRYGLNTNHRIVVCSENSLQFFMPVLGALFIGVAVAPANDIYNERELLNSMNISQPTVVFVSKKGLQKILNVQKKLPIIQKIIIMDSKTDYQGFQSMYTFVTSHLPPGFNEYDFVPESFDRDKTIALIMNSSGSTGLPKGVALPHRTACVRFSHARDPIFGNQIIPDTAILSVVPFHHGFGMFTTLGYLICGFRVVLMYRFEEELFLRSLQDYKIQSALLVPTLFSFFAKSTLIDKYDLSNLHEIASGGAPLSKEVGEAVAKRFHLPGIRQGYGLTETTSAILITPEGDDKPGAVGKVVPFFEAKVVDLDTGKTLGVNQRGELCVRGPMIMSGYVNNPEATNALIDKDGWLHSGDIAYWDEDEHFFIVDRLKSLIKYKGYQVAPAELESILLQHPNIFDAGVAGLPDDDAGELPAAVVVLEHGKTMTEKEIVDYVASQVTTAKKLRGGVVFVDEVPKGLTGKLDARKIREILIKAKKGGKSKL

A short description of assay [16]: qHTS assay to identify small molecule agonists of the constitutive androstane receptor (CAR) signaling pathway - cell viability counter screen (AID 1224836). Also: series mostly up to about 92 µM; nearly all actives have a fitted effect of over 45% in size. The procedure, abridged: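 Double-stable HepG2 hepatoma cells (hCAR plus CYP2B6-2.2kb) are treated for 23 h at 37 C with test compounds in 15-point concentration series. PK11195 at 0.75 uM final is co-added. Cell viability is quantified by CellTiter-Fluor.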

The nature of assay [17]: qHTS assay to identify small molecule antagonists of the constitutive androstane receptor (CAR) signaling pathway - cell viability counter screen (AID 1224837). Also: series mostly up to about 92 µM; nearly all actives have a fitted effect of over 45% in size. Summed up: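 Using CellTiter-Fluor, viability is scored in HepG2 cells stably carrying hCAR and a 2.2kb CYP2B6 reporter after 23 hr compound exposure across 15 concentrations, with CITCO present at 50 nM.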
Assay [18] has as its target Nuclear receptor subfamily 1 group I member 3 (Homo sapiens) (UniProt Q14994). The assay can be described thus: qHTS assay to identify small molecule antagonists of the constitutive androstane receptor (CAR) signaling pathway (AID 1224838).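 Also: HepG2 cells stably expressing hCAR with CYP2B6 luciferase reporter stimulated by CITCO; nearly all actives have a fitted effect of over 40% in size.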 Summed up:
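Reporter luminescence was quantified after 24 h exposure of hCAR/CYP2B6-2.2kb double-stable HepG2 cells to compounds at 15 concentrations in the presence of 50 nM CITCO final.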

Assay [19] shares this target. The assay can be described thus: qHTS assay to identify small molecule agonists of the constitutive androstane receptor (CAR) signaling pathway (AID 1224839). Also: nearly all actives have a fitted effect of over 15% in size. Also: potency is read from the fitted curve at half-maximal effect. As to activation: series mostly up to about 92 µM. Summed up: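 Readout: firefly luciferase luminescence via ONE-Glo. System: HepG2 double-stable for hCAR and CYP2B6-2.2kb. Conditions: 15-point compound titration, PK11195 at 0.75 uM final, 24 h incubation.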

The nature of assay [20]: qHTS assay to identify small molecule antagonists of the estrogen related receptor signaling pathway with the pleiotropic PPARgamma coactivator (PGC) from Tox21 10K library - cell viability counter screen (AID 1224840; active = well fitted cell-killing curve with a large enough effect in the repeat runs, not every such curve was filed as active; also: nearly all actives have a fitted effect of over 40% in size). The procedure, abridged: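 Here the PGC/ERR cells serve as a cytotoxicity control: they are exposed to compounds for 17.5 hours at 37 C, and live-cell signal is quantified using CellTiter-Fluor fluorescence.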

The values that follow come from PubChem BioAssay (Tox21).

Records with an inconclusive call do not appear. Unmarked numbers belong to inactive results. Active and inactive are the calls of the source. Unless noted, calls follow the shape of the dose curve; as a rule, active = well fitted curve in the direction sought with a large enough effect in the repeat runs; inconclusive = weak or mixed curves; inactive = no such curve, though single readings can be large; an effect the other way counts as inactive or inconclusive.

Chain of Nuclear receptor subfamily 1 group I member 3 (Homo sapiens) (Q14994 whole entry, looked up): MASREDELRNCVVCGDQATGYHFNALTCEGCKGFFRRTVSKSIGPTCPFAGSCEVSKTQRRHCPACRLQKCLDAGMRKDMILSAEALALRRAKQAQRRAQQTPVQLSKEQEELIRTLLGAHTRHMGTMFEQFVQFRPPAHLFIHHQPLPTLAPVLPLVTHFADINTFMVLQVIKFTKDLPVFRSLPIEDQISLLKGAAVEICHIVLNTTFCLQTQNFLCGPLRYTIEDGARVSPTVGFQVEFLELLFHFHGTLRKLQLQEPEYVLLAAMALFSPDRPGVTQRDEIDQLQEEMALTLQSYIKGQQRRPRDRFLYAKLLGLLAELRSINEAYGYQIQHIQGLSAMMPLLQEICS
Chain of Retinoic acid receptor RXR-alpha (Homo sapiens) (P19793 whole entry, looked up): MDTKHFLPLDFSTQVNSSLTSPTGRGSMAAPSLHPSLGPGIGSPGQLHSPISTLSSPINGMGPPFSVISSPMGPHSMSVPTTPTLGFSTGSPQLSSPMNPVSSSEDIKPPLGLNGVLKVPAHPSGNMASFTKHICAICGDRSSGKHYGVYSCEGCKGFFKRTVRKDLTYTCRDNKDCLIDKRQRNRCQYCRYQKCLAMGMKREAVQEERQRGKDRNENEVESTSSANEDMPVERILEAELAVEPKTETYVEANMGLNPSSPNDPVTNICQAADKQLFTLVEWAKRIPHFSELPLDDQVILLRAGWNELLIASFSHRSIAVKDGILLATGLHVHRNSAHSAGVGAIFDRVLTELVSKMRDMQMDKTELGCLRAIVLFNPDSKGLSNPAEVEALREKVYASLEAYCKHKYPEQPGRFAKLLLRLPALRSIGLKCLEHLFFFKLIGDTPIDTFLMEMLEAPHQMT

Regarding `CC(C)=CCC/C(C)=C\C#N`, the call in assay [1], in [2], in [4], in assay [5], in assay [6] and in assay [7] was inactive. The molecule was called inactive in [11], in [12], in assay [14], in assay [16], in assay [17] and in [18]. Besides, the molecule was called inactive in [20]. For the same molecule, the Potency result in assay [3], in assay [8], in [9], in assay [10], in assay [13] and in [15] was “inactive” throughout. Also, the Potency entry in [19] is “inactive”.

Turning to `CCOC(=O)c1ccc(N(C)C)cc1`, the result in [1], in assay [2], in assay [4], in assay [5], in assay [6] and in assay [7] was inactive. Further, the molecule was classed as inactive in [11], in assay [12], in [14], in assay [16], in assay [17] and in [18]. For the same molecule, the call in assay [20] was inactive. Also, the Potency result in [3], in assay [8], in assay [9] and in [10] was “inactive” each time. In addition, the Potency in assay [13] was 15.4 µM (active); in assay [15] it was 35.6 µM (active); in assay [19], 30.6 µM (active).

In the case of `CCCCCCCCOCCC#N`, the outcome in assay [1], in assay [2], in assay [4], in [5], in assay [6] and in [7] was inactive. Besides, the outcome in assay [11], in assay [12], in [14], in assay [16], in [17] and in assay [18] was inactive. Also, in assay [20], the outcome was inactive. For the same molecule, the Potency result in assay [3], in assay [8], in assay [9], in assay [10], in assay [13] and in [15] was “inactive” in each case. Also, the Potency entry in assay [19] is “inactive”.

As for `O=S(=O)(O)CC(O)CCl` (centres undefined), the result in [1], in assay [2], in assay [4], in assay [5], in assay [6] and in assay [7] was inactive. Further, the molecule was called inactive in [11], in assay [12], in assay [14], in [16], in assay [17] and in assay [18]. Further, in assay [20], the molecule was called inactive. For the same molecule, the Potency entry in assay [3], in assay [8], in [9], in assay [10], in [13] and in [15] was “inactive” in each case. The Potency result in assay [19] was “inactive”.

Take `Cc1ccc2ccccc2n1`: the call in assay [2], in [4], in assay [5], in assay [6], in assay [7] and in [11] was inactive. Besides, the molecule was classed as inactive in assay [12], in assay [14], in assay [16], in [17], in assay [18] and in assay [20]. For the same molecule, the Potency result in assay [3], in [8], in [9], in assay [10], in [13] and in assay [15] was “inactive” in each case.

As to `Cc1ccc2cccnc2c1`, the molecule was called inactive in assay [2], in assay [4], in assay [5], in assay [6], in assay [7] and in assay [11]. In addition, the molecule was called inactive in assay [12], in assay [14], in assay [16], in assay [17], in assay [18] and in assay [20]. Besides, the Potency result in assay [3], in [8], in [9], in assay [10], in [13] and in assay [15] was “inactive” throughout.

As to `CCCCCCCOC(C)=O`, the outcome in [1], in assay [2], in assay [4], in assay [5], in assay [6] and in assay [7] was inactive. Further, the outcome in assay [11], in assay [12], in [14], in [16], in assay [17] and in assay [20] was inactive. The Potency entry in [3], in assay [8], in [9], in assay [10], in [13] and in [15] was “inactive” throughout.
